In publication PMC7862700, “An all-to-all approach to the identification of sequence-specific readers for epigenetic DNA modifications on cytosine”:

Columns and labels:
Assay in all cases: DAPPL (digital affinity profiling via proximity ligation, sequencing); 10 mM Tris-HCl pH 7.5, 50 mM NaCl, 1 mM DTT, 4% glycerol, room temperature, 30 min; GST-TFs on glutathione beads, 16-mer random dsDNA library, 0.1% formaldehyde crosslink after washing; high values mean tight binding
FEV = target: T1, FEV (Homo sapiens, UniProt Q99581 1-238); details: protein: recombinant; tags: N-terminal GST; dsDNA, one strand shown
T1 sequence: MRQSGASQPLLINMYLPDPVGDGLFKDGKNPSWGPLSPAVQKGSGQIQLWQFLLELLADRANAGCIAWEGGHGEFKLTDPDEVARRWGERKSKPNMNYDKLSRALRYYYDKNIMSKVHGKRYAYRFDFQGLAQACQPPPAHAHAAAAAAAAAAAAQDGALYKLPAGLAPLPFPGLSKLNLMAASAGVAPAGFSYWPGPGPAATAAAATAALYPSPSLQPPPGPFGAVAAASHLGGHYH
Method in brief: (§1)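 Pools of DNA-barcoded human transcription factors, expressed in yeast as GST fusions on glutathione beads and combined with a tag-only sample, were incubated with 200 nmole of a 16-mer random double-stranded DNA library. Incubation took 30 min at room temperature in Tris/NaCl/DTT/glycerol buffer and was followed by washing, 0.1% formaldehyde crosslinking, proximity ligation (BsaI/T4 ligase, 1 h, 37 °C), PCR amplification and sequencing on an Illumina NextSeq500. Binding signal is the ratio of a hexamer's read frequency for a factor to its frequency for the tag-only sample.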

ETV5 = ETV5 (Homo sapiens, UniProt P41161 1-510); details: protein: recombinant; tags: N-terminal GST; dsDNA, one strand shown
Method in brief: as §1

HSF1 = HSF1 (Homo sapiens, UniProt Q00613 1-529); details: protein: recombinant; tags: N-terminal GST; chain copies: 3; dsDNA, one strand shown
Method in brief: as §1

SPIC = target: T2, SPIC (Homo sapiens, UniProt Q8N5J4 1-248); details: protein: recombinant; tags: N-terminal GST; dsDNA, one strand shown
T2 sequence: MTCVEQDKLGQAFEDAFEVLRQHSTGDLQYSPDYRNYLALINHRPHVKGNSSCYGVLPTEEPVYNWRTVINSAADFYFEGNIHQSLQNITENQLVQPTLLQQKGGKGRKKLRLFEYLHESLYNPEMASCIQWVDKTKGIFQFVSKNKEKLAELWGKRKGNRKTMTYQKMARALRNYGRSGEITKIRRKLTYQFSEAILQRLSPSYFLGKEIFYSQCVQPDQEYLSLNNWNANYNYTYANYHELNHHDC
Method in brief: as §1

ELF4 = ELF4 (Homo sapiens, UniProt Q99607 1-663); details: protein: recombinant; tags: N-terminal GST; dsDNA, one strand shown
Method in brief: as §1

ELK4 = target: T3, ELK4 (Homo sapiens, UniProt P28324-2 1-405); details: protein: recombinant; tags: N-terminal GST; dsDNA, one strand shown
T3 sequence: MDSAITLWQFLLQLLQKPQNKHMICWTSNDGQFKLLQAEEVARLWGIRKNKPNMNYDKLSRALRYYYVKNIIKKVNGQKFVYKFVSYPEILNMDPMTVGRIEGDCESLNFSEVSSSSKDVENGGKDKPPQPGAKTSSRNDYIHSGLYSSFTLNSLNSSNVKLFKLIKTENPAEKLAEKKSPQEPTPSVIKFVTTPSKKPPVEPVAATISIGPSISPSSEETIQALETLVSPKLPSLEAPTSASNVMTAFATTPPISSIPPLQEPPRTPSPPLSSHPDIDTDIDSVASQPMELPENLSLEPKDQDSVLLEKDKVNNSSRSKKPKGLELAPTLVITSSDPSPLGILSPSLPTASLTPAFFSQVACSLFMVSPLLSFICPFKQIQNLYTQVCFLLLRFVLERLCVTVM
Method in brief: as §1

ETV2 = target: T4, ETV2 (Homo sapiens, UniProt O00321 1-342); details: protein: recombinant; tags: N-terminal GST; dsDNA, one strand shown
T4 sequence: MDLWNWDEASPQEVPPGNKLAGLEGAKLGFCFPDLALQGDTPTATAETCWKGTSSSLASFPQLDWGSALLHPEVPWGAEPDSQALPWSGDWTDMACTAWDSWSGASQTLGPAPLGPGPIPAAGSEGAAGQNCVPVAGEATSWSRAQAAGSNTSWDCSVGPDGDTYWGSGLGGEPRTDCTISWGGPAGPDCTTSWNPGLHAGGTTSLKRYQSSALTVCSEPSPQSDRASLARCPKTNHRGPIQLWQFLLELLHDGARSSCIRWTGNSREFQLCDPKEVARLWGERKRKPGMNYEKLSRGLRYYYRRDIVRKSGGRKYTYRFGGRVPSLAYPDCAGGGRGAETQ
Method in brief: as §1

ELF3 = target: T5, ELF3 (Homo sapiens, UniProt P78545 1-371); details: protein: recombinant; tags: N-terminal GST; dsDNA, one strand shown
T5 sequence: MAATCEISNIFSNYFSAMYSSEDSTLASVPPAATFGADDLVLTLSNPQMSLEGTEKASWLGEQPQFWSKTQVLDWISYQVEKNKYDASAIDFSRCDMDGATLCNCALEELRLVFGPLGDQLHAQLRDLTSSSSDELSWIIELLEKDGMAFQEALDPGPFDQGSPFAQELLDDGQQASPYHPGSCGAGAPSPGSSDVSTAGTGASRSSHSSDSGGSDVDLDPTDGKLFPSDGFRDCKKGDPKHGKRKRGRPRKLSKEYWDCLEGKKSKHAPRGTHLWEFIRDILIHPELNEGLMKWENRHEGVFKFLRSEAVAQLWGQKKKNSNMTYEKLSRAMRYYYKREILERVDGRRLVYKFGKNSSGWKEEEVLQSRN
Method in brief: as §1

CRX = CRX (Homo sapiens, UniProt O43186 1-299); details: protein: recombinant; tags: N-terminal GST; dsDNA, one strand shown
Method in brief: as §1

Sequence of HSF1 (Q00613 whole entry): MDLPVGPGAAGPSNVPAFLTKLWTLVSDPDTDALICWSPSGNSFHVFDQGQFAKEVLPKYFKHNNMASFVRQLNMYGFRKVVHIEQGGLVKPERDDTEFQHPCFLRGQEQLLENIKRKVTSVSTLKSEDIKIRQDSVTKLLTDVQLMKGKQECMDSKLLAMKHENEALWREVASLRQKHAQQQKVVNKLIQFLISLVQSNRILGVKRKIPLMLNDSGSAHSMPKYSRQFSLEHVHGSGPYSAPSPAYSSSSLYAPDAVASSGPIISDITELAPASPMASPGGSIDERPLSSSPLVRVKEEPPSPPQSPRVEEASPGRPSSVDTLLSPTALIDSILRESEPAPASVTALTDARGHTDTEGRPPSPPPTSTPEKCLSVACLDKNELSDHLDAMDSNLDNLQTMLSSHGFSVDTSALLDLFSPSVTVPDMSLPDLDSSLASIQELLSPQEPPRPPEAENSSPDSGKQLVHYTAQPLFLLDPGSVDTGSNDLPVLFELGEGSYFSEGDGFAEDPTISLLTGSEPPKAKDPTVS
Sequence of ETV5 (P41161 whole entry): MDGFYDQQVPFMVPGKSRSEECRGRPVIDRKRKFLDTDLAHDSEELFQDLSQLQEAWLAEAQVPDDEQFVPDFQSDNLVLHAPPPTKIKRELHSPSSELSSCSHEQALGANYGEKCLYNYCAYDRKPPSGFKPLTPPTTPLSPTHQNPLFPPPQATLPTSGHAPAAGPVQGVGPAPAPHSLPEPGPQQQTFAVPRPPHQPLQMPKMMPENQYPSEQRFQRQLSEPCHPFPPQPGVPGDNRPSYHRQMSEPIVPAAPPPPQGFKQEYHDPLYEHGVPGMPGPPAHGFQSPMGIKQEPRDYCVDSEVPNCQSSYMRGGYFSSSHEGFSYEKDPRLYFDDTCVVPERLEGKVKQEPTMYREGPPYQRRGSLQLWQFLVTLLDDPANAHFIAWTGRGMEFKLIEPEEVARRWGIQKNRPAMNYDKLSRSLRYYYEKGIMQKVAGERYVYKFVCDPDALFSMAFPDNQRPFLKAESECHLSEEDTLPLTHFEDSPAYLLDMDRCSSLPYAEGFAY
Sequence of ELF4 (Q99607 whole entry): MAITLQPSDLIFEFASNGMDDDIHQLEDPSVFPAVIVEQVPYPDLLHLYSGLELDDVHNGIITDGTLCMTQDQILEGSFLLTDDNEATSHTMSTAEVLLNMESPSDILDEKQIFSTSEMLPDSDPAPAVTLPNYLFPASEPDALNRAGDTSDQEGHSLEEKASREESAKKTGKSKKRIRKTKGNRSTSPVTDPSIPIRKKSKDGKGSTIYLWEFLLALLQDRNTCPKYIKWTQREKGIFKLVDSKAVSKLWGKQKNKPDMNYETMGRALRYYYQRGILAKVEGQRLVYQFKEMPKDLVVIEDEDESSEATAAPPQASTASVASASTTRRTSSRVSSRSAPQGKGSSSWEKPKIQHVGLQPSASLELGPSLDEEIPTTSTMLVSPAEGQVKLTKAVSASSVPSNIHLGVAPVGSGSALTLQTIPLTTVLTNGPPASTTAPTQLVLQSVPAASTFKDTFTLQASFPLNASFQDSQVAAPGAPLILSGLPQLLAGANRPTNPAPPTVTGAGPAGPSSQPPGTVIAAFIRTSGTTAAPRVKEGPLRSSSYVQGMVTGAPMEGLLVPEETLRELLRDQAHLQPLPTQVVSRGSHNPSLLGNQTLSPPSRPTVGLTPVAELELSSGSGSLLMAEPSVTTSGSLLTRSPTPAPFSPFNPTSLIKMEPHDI
Sequence of CRX (O43186 whole entry): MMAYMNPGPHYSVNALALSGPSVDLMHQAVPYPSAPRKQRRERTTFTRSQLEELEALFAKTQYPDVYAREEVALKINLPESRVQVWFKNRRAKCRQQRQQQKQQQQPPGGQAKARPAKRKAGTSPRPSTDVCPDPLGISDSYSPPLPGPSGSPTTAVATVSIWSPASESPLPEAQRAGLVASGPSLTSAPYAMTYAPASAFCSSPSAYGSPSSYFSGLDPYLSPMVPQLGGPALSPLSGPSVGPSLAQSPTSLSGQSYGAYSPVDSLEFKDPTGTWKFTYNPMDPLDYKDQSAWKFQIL

**Q.** Which binding signal (FEV) does the source give for TCTCAT here?
**A.** 1.27 fold enrichment (6-mer frequency, TF over GST control)

**Q.** And the binding signal (ETV5)?
**A.** 1.39 fold enrichment (6-mer frequency, TF over GST control)

**Q.** And the binding signal (HSF1)?
**A.** 1.29 fold enrichment (6-mer frequency, TF over GST control)

**Q.** What about the binding signal (SPIC) of the same sequence?
**A.** 1.46 fold enrichment (6-mer frequency, TF over GST control)

**Q.** And the binding signal (ELF4)?
**A.** 1.25 fold enrichment (6-mer frequency, TF over GST control)

**Q.** And the binding signal (ELK4)?
**A.** 1.37 fold enrichment (6-mer frequency, TF over GST control)

**Q.** What about the binding signal (ETV2) of the same sequence?
**A.** 1.46 fold enrichment (6-mer frequency, TF over GST control)

**Q.** What about the binding signal (ELF3) of the same sequence?
**A.** 1.32 fold enrichment (6-mer frequency, TF over GST control)

**Q.** And the binding signal (CRX)?
**A.** 1.36 fold enrichment (6-mer frequency, TF over GST control)
